High-throughput results (PubChem)
A549 tox: A549 cytotoxicity, counter-screen for Nrf2 inhibitors | AID 504648 | Potency, µM (doses to about 46 µM), actives largely listed as inhibitors | A549 ARE-Fluc cells, CellTiter-Fluor viability, 18-24 h | hit rate 0.16% among 390,000
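A549 ARE-Fluc cells in 5% FBS OPTI-MEM, 5000 cells/well, rested 2 h then exposed to compounds in concentration-response for 18-24 h at 37 °C. Viability by CellTiter-Fluor fluorescence (Ex 405/Em 525) after 30 min; luciferase luminescence (BugLite, 15 min, RT) read afterwards.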
Mito fusion yeast: inhibitors of mitochondrial division or activators of mitochondrial fusion | S. cerevisiae fusion-defective mutant growth rescue, CellTiterGlo 48 h | Potency, µM (top dose mostly 46.1 µM), hits mostly activators | hit rate 0.23% among 320,000 | AID 485298; note: nearly all actives have a fitted effect of over 45% in size
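Read-out: ATP-based luminescence (CellTiterGlo, 10 min ambient) reporting growth of fusion-defective ts yeast after 48 hours at 37C on glycerol/ethanol YPEG medium in the presence of compound.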
Nrf2 block: blocks Nrf2 signaling | A549 ARE-Fluc reporter, luciferase luminescence, 18-24 h | Potency, µM (titrated, usually from 46 µM), usual class: inhibitors | hit rate 2.1% among 360,000; note: nearly all actives have a fitted effect of over 60% in size
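Reporter: ARE-Fluc in A549. Exposure: 18-24 h, 37 °C, 5% CO2, 5% FBS OPTI-MEM. Readouts: fluorescent cytotoxicity (CellTiter-Fluor), then luminescent Nrf2 signal after BugLite.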
TrxR1 substrate: rat thioredoxin reductase 1 substrate activity; purified TrxR1 substrate turnover, NADPH consumption readout; Potency, µM (series often up to 114 µM); hit rate 0.01% among 390,000; AID 588456; note: nearly all actives have a fitted effect of over 50% in size
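Rat TrxR1, dispensed at 90 nM, was prereduced with 400 uM NADPH (final) for 5 min at ~22 deg C, then incubated with compound 15 min before 400 uM selenite. A first-read NADPH fluorescence drop versus no-compound background flagged substrates.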
mIDH1 inhibitor: human IDH1 R132H inhibition | IDH1-R132H enzyme, NADPH consumption, diaphorase/resazurin fluorescence | O75874 | AID 602179 | Potency, µM (doses to about 76.6 µM), most hits filed as inhibitors | hit rate 0.093% among 390,000; note: nearly all actives have a fitted effect of over 65% in size
Target sequence (O75874 whole entry R132H, stated change not applied): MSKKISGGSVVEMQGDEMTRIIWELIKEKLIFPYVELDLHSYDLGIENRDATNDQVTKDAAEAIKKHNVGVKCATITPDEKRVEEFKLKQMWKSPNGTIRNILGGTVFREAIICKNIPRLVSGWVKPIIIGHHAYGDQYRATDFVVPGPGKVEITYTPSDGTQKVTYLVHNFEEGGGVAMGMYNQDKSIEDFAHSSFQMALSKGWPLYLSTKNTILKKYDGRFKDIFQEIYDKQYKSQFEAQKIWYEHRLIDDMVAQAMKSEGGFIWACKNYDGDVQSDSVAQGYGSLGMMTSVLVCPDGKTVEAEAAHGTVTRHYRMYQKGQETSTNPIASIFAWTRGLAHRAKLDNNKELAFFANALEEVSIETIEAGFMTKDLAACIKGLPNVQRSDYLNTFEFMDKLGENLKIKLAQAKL
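IDH1-R132H (0.5 ug/mL) preincubated 30 min with compound, then NADPH (0.016 mM) and alpha-KG (2 mM) added; 80 min at RT, pH 7.5. Remaining NADPH coupled via diaphorase/resazurin to fluorescence (540/590 nm); concentration-response curves normalized to no-enzyme control.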
rTrxR1 inhibitor: inhibitors of rat thioredoxin reductase 1; O89049; recombinant rTrxR1, NADPH fluorescence consumption, selenite substrate; Potency, µM (titrated, usually from 114 µM), actives largely listed as inhibitors; hit rate 1% among 390,000; AID 588453; note: nearly all actives have a fitted effect of over 65% in size
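Rat TrxR1 (90 nM in the dispensed reagent) was pre-reduced with 400 uM NADPH for 5 min at room temperature, then incubated with compound for 15 min. After 400 uM selenite was added, NADPH fluorescence (Ex 340/Em 450 nm) was followed for 8 min.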
Numbers stand for hits; n = inactive; u = inconclusive; x = no result given; ! = a repeat was not active; [ ] = another dose, or the depositor's remark. A selection: hits, their analogues and other compounds. The true share with any hit is near 3.1%. Calls come from the whole dose curve; as a rule, active = well fitted curve in the direction sought with a large enough effect; inconclusive = small, poorly fitted or top-dose-only effect, or another doubt; inactive = no such curve, though single readings can be large; an effect the other way counts as inactive or inconclusive.

SMILES	A549 tox	Mito fusion yeast	Nrf2 block	TrxR1 substrate	mIDH1 inhibitor	rTrxR1 inhibitor
COc1cccc(OC)c1C1=Nn2c(nnc2-c2ccccc2O)SC1	n	x	n	x	x	x
COc1cccc(C2C(C(N)=O)=C(C)Nc3ncnn32)c1 (stereo unspecified)	n	x	n	n	n	n
COC(=O)/C=C/c1ccc2c(c1)S(=O)(=O)N(C1CCCC1)[C@H]2CC(=O)OC	x	x	x	n	x	n
COc1ccc(OC)c(CC(=O)Nc2cc(S(=O)(=O)N3CCCCC3)ccc2C)c1	n	n	21µM	n	n	n
CC(=O)c1ccc(NC(=O)c2ccc3c(=O)n4c(nc3c2)CCCCC4)cc1	n	n	n	n	n	n
O=C(CN1C2CCCC1CC(NC(=O)C1CCCCC1)C2)Nc1ccccc1C(F)(F)F (stereo unspecified)	n	n	23µM	n	n	n
O=C(OCc1cc(=O)n2nc(-c3cccs3)sc2n1)c1ccccc1Cl	n	x	n	n	n	n
CC(=O)Oc1ccccc1C(=O)C=Cc1cccc([N+](=O)[O-])c1	n	x	n	n	n	25µM
Cc1ccc(CNC(=O)C2CCC(=O)N(Cc3cccc(C(F)(F)F)c3)C2)o1 (stereo unspecified)	n	x	n	n	n	35µM
CCOC(=O)C1CCN(c2c(C(=O)c3ccc(OCC)cc3)cnc3ccc(OC)cc23)CC1	n	x	n	n	n	n
COC(=O)C(=C/C(C)=C/c1cccnc1)C(=O)OC	n	n	u	n	n	56.2µM
CCc1cccc(CC)c1NC(=O)c1cc(S(=O)(=O)N2CCc3ccccc32)cn1C	n	x	23µM	n	n	n
Cc1ccc(N2C(=O)C(Cl)=C(N3CCCCCC3)C2=O)c(C)c1	u	n	23.1µM	n	n	n
O=C1C2C3C=CC(C3)C2C(=O)N1c1ccc(Cc2ccncc2)cc1 (stereo unspecified)	n	n	u	n	n	n
Cc1ccc(CSc2nccc(-c3c(C)nc4ccccn34)n2)cc1	n	n	8.2µM	n	n	n
CC(=O)c1ccc(N2CCN(c3ccnc4cc(Cl)ccc34)CC2)cc1	n	n	1.6µM	n	n	n
CCCc1cc(C(=O)Nc2c(C)nn(Cc3c(Cl)cccc3Cl)c2C)no1	n	x	u	n	n	n
C(=C\c1ccnc2ccccc12)/c1ccc2ccccc2n1	x	x	x	n	x	n
CC(=O)c1ccc(N2CCN(Cc3cc(=O)n4c(-c5ccccc5)csc4n3)CC2)cc1	n	x	u	n	n	n
Cc1ccccc1NC(C)C(=O)N/N=C/c1ccccc1OCc1cccc(Br)c1 (stereo unspecified)	n	n	14.6µM	n	n	n
CC1CCN(S(=O)(=O)c2cc(C(=O)N3CCN(c4cccc(Cl)c4)CC3)n(C)c2)CC1	n	x	x	n	n	n
COc1ccc(OC)c(NC(=O)c2c(NCc3cccs3)sc3c2CCCC3)c1	u	x	u	n	n	45µM
Cc1ccc(S(=O)(=O)NCCC(=O)Nc2cc(S(=O)(=O)N(C)C)ccc2C)cc1C	n	n	7.3µM	n	n	n
CCCCN1C(C(=O)c2ccccc2)=C(OC(=O)CC)c2ccccc2S1(=O)=O	u	x	21µM	n	n	n
CCN(CC)c1ccc(/C=C/c2sc3ccccc3[n+]2CCCCI)cc1	x	x	x	n	x	u
SMILES	A549 tox	Mito fusion yeast	Nrf2 block	TrxR1 substrate	mIDH1 inhibitor	rTrxR1 inhibitor
O=c1cc(CN2CCN(c3ccccc3)CC2)nc2scc(-c3ccccc3)n12	n	n	15µM	n	n	n
CN(C)C(=O)CSc1nnc(Cc2ccccc2)n1Cc1ccco1	n	n	n	n	n	n
CCCCN(C(=O)c1cc(-c2ccco2)nc2ccccc12)c1c(N)n(CCC)c(=O)[nH]c1=O	n	n	n	n	n	79µM
COc1cc(OC)c(C2CC(=O)N3CN(c4ccccc4)CSC3=C2C#N)cc1OC (stereo unspecified)	x	n	n	n	n	32µM
Cc1cccc(OCC(=O)Nc2ccc(C(=O)NCc3cccnc3)cc2)c1	x	n	x	x	x	x
Cc1c(Cl)cccc1NC(=O)CCC(=O)N/N=C/c1ccc[nH]1	u	n	18µM	n	n	n
O=C(Nc1ccc(Oc2ccccc2)nc1)C1CCN(Cc2ccco2)CC1	n	n	n	n	n	n
O=C(O)c1ccc2c(c1)[C@@H]1C=CC[C@@H]1[C@H](c1ccccn1)N2	x	x	n	n	n	4µM
Cc1ccccc1OCc1nnc(SCC(=O)Nc2ccc3nc(SCC(=O)NC(C)(C)C)sc3c2)n1C	n	n	u	n	n	n
COc1cccc(C2c3c(ncn(-c4ccccc4)c3=N)Oc3ccc4ccccc4c32)c1 (stereo unspecified)	15µM!	x	15µM!	x	x	x
CCCCNC(=O)C(CC)n1c(SCc2cccc(F)c2)nc2ccncc21 (stereo unspecified)	n	x	u	n	x	n
Cc1ccc(NC(=O)CSc2nc3ccccc3c3nc(CCc4c(C)n[nH]c4C)nn23)cc1F	u	n	13µM	n	n	n
c1ccc2oc(Cc3ccc(Cc4nc5ccccc5o4)cc3)nc2c1	n	n	26µM	n	n	n
Cc1cc(Nc2sc(C(=O)c3ccc(F)cc3)c(N)c2C(=O)Nc2ccc(F)cc2)ccc1Cl	16µM	x	x	n	n	n
CCOc1cccc2cc(-c3nc(-c4ccc(Cl)cc4)c(C)s3)c(=O)oc12	n	x	x	n	n	n
O=C(O)c1cc(-c2ccco2)nc2ccc(Br)cc12	n	n	n	n	n	1.3µM!
Cc1ccnc2ccc(F)cc12	x	x	x	n	x	n
CCOC(=O)CNC=C(C(=O)OCC)C(=O)OCC	n	n	x	n	n	n
CCOC(=O)/C(=C\c1ccc([N+](=O)[O-])o1)NC(=O)c1ccccc1	u	n	u	n	n	7.9µM
COc1ccc(C(=O)Sc2ccc(Cl)cc2)cc1OC	u	n	20.6µM	n	n	n
CCN(CC)c1ccc(NS(=O)(=O)c2ccc(-c3coc(C)n3)cc2)c(C)c1	n	x	x	n	n	n
COc1ccc(C(=O)Nc2ccc(-c3nc4cc(C)ccc4o3)c(O)c2)cc1	n	x	u	n	n	n
C=CC[n+]1c(-c2ccc(OC)c(OC)c2)csc1NNC(=O)Nc1ccccc1	u	n	13µM	n	n	n
Cc1ccc(-n2c(C)nc3c(cnn3-c3ccc(F)cc3)c2=O)cc1	n	n	14.6µM	n	n	n
COc1cccc(NC(=O)C2CCCN(c3ncnc4onc(C)c34)C2)c1 (stereo unspecified)	n	x	u	n	n	n
CC(C)Nc1ncnc2c1cnn2Cc1ccccc1Cl	n	n	13µM	n	n	n
COc1ccc(NC(=O)C2CCN(S(=O)(=O)c3ccc4c(c3)CCCC(=O)N4)CC2)cc1OC	n	x	u	n	n	n
O=[S+]([O-])(c1ccc2c(c1)OCCO2)N1CCN([S+](=O)([O-])c2ccccc2Br)CC1	n	x	n	x	x	x
Cc1ccc(Sc2c([N+](=O)[O-])c(=O)n(C)c3ccccc23)cc1	n	n	n	n	n	2µM
O=C(CSc1nnc2scc(-c3ccc(Cl)cc3)n12)Nc1ccc(F)cc1	n	x	n	n	x	n
